Data as given in PubChem BioAssay (NCATS).
Results filed as inconclusive are left out. A call without a number means that no potency is given here. Values without a mark were called inactive. Activity calls are given as the source filed them. Calls come from the whole dose curve; as a rule, active = well fitted curve in the direction sought with a large enough effect; inconclusive = small, poorly fitted or top-dose-only effect, or another doubt; inactive = no such curve, though single readings can be large; an effect the other way counts as inactive or inconclusive.

Tests used:
[1] = Viability qHTS for spleen associated tyrosine kinase inhibitor (SYKi) drug resistant MV4-11 cells (AID 1963824); note: nearly all actives have a fitted effect of over 35% in size
Procedure, shortened: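 SYK-inhibitor-resistant MV4-11 AML cells were seeded at 500 per well onto compound and cultured 72 hours (37 °C, 5% CO2). CellTiter-Glo was then added, and after 10 min at room temperature, luminescence gave viability.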

[2] = Cellular viability qHTS for adrenocortical cancer (ACC) cell line SW-13 (AID 1963989); conditions: SW-13 ACC cells viability, CellTiter-Glo, 48 h; activity (max response): active compounds read low; note: nearly all actives have a fitted effect of over 65% in size;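 for activity (max response): cells grown in serum-free medium with ITS supplement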
Procedure, shortened: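 Viability was read as CellTiter-Glo luminescence after 48 h compound treatment (up to 46 uM final) of SW-13 cells grown serum-free; titration curves were fit with a four-parameter logistic model to give IC50 and efficacy.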

[3] = Cellular viability qHTS for adrenocortical cancer (ACC) cell line NCI-H295R (AID 1963990); note: nearly all actives have a fitted effect of over 60% in size
Procedure, shortened: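 CellTiter-Glo ATP luminescence, read 48 h after compound addition, measured viability of NCI-H295R adrenocortical cells grown serum-free with ITS. Final concentrations spanned up to 46 uM. Data normalized to DMSO and doxorubicin, fitted for IC50 and maximal response.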

[4] = Quantitative highthroughput screen to assess conditional lethalithy of NOMO1 cells grown in RPMI1640 with untreated serum (RPMI+s) (AID 1963876); note: nearly all actives have a fitted effect of over 35% in size
Procedure, shortened: (§1)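 Each medium arm—HPLM with 10% dialyzed FBS, or RPMI1640 with 5 mM glucose and 10% untreated or dialyzed FBS—was screened against an 11-point, 3-fold compound titration for 48 h at 37 °C, with CellTiter-Glo luminescence as endpoint.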

[5] = Quantitative highthroughput screen to assess conditional lethalithy of P12 Ichikawa cells grown in Human Plasma-Like Medium with dialyzed fetal bovine serum (HPLM+ds) (AID 1963879); conditions: Potency: viability; note: nearly all actives have a fitted effect of over 35% in size; for Viability: series mostly up to about 46 µM
Procedure, shortened: as §1

[6] = Quantitative highthroughput screen to assess conditional lethalithy of P12 Ichikawa cells grown in RPMI1640 with dialyzed fetal bovine serum (RPMI+ds) (AID 1963880); conditions: Potency: P12-Ichikawa viability; note: nearly all actives have a fitted effect of over 35% in size
Procedure, shortened: as §1

[7] = Quantitative highthroughput screen to assess conditional lethalithy of SEM cells grown in Human Plasma-Like Medium with dialyzed fetal bovine serum (HPLM+ds) (AID 1963882); note: nearly all actives have a fitted effect of over 35% in size; for Viability: series mostly up to about 46 µM
Procedure, shortened: as §1

[8] = Quantitative highthroughput screen to assess conditional lethalithy of SEM cells grown in RPMI1640 with unreated serum (RPMI+s) (AID 1963883); note: nearly all actives have a fitted effect of over 35% in size
Procedure, shortened: as §1
Potency is the fitted concentration of half-maximal effect.

**Q.** With CCC(C)(C)c1ccc(O)cc1 as the compound, how does the Potency [1] read?
**A.** Its Potency is “inactive”.

**Q.** And the activity (max response) [2]?
**A.** The activity (max response) was 0.304%.

**Q.** And the Potency [3]?
**A.** The Potency was “inactive”.

**Q.** With C[CH2][Hg][S]c1ccccc1C(=O)O as the compound, how does the Potency [1] read?
**A.** The Potency was “inactive”.

**Q.** What about the Potency [2] of the same compound?
**A.** Its Potency is 2.59 µM (active).

**Q.** And the Potency [3]?
**A.** The Potency was 1.64 µM (active).

**Q.** What does the source list for Nc1ccncc1?
**A.** Potency [1]: inactive; activity (max response) [2]: 11.8%; Potency [3]: inactive

**Q.** Which Potency [1] does the source give for CC(C)=CC1C(C(=O)OCN2C(=O)C3=C(CCCC3)C2=O)C1(C)C (stereo not given) here?
**A.** Its Potency is “inactive”.

**Q.** And the activity (max response) [2]?
**A.** Its activity (max response) is -13.2%.

**Q.** And the Potency [3]?
**A.** The Potency was “inactive”.

**Q.** With NCCc1cc(O)c(O)cc1O as the compound, how does the Potency [1] read?
**A.** Its Potency is “inactive”.

**Q.** What about the activity (max response) [2] of the same compound?
**A.** Its activity (max response) is 6.64%.

**Q.** What about the Potency [3] of the same compound?
**A.** Its Potency is “inactive”.

**Q.** What does the source list for COP(=O)(OC)C(O)C(Cl)(Cl)Cl (stereo not given)?
**A.** Potency [1]: inactive; activity (max response) [2]: 6.64%; Potency [3]: inactive

**Q.** With COP(=S)(OC)Oc1ccc(SC)c(C)c1 as the compound, how does the Potency [1] read?
**A.** The Potency was “inactive”.

**Q.** What about the activity (max response) [2] of the same compound?
**A.** The activity (max response) was 5.91%.

**Q.** What about the Potency [3] of the same compound?
**A.** Its Potency is “inactive”.

**Q.** For CN(C)CCc1c[nH]c2cccc(OP(=O)(O)O)c12, which Potency [1] is on record?
**A.** The Potency was “inactive”.

**Q.** And the activity (max response) [2]?
**A.** Its activity (max response) is -5.41%.

**Q.** What about the Potency [3] of the same compound?
**A.** Its Potency is “inactive”.

**Q.** For C[C@]12COC(=O)C[C@@H]1CC[C@@H]1[C@@H]2CC[C@@]2(C)[C@H]1CC[C@]2(C)O, which Potency [1] is on record?
**A.** The Potency was “inactive”.

**Q.** What about the activity (max response) [2] of the same compound?
**A.** The activity (max response) was -23.6%.

**Q.** And the Potency [3]?
**A.** The Potency was “inactive”.

**Q.** What does the source list for CC[n+]1c(-c2ccccc2)c2cc(N)ccc2c2ccc(N)cc21?
**A.** Potency [1]: 4.22 µM (active); Potency [2]: 5.17 µM (active); Potency [3]: 14.6 µM (active)

**Q.** Which Potency [1] does the source give for Clc1ccccc1N1CCNCC1 here?
**A.** Its Potency is “inactive”.

**Q.** What about the activity (max response) [2] of the same compound?
**A.** Its activity (max response) is -1.85%.

**Q.** And the Potency [3]?
**A.** The Potency was “inactive”.

**Q.** Which Potency [1] does the source give for c1ccc2nc(N3CCNCC3)ccc2c1 here?
**A.** Its Potency is “inactive”.

**Q.** What about the activity (max response) [2] of the same compound?
**A.** Its activity (max response) is -8.05%.

**Q.** What about the Potency [3] of the same compound?
**A.** The Potency was “inactive”.

**Q.** For C=CCOC(Cn1ccnc1)c1ccc(Cl)cc1Cl (stereo not given), which Potency [1] is on record?
**A.** Its Potency is 9.44 µM (active).

**Q.** What about the Potency [3] of the same compound?
**A.** The Potency was “inactive”.

**Q.** For CN1C(=O)[C@@H](NC(=O)c2cc3ccccc3[nH]2)N=C(c2ccccc2)c2ccccc21, which Potency [1] is on record?
**A.** The Potency was 4.22 µM (active).

**Q.** What about the activity (max response) [2] of the same compound?
**A.** The activity (max response) was -6.85%.

**Q.** And the Potency [3]?
**A.** The Potency was “inactive”.

**Q.** Which results are given for CC[C@@H](CO)NC(=O)[C@@H]1C=C2c3cccc4c3c(cn4C)C[C@H]2N(C)C1?
**A.** Potency [1]: 9.44 µM (active); activity (max response) [2]: -2.39%; Potency [3]: inactive

**Q.** For COP(=S)(OC)Oc1ccc(S(=O)(=O)N(C)C)cc1, which Potency [1] is on record?
**A.** The Potency was “inactive”.

**Q.** And the activity (max response) [2]?
**A.** Its activity (max response) is -2.83%.

**Q.** What about the Potency [3] of the same compound?
**A.** The Potency was “inactive”.

**Q.** For Cc1ncc(CNC(=O)N(CCCl)N=O)c(N)n1, which Potency [1] is on record?
**A.** The Potency was “inactive”.

**Q.** And the activity (max response) [2]?
**A.** Its activity (max response) is 2.91%.

**Q.** And the Potency [3]?
**A.** The Potency was “inactive”.

**Q.** For O=c1[nH]c2ccccc2n1C1CCNCC1, which Potency [1] is on record?
**A.** The Potency was “inactive”.

**Q.** What about the activity (max response) [2] of the same compound?
**A.** The activity (max response) was 4.94%.

**Q.** And the Potency [3]?
**A.** The Potency was “inactive”.

**Q.** Which Potency [1] does the source give for C#CCOC(C(=O)OCCN(C)C)(c1ccccc1)c1ccccc1 here?
**A.** The Potency was “inactive”.

**Q.** What about the activity (max response) [2] of the same compound?
**A.** The activity (max response) was 15.9%.

**Q.** What about the Potency [3] of the same compound?
**A.** Its Potency is “inactive”.

**Q.** What does the source list for Cc1cc(O)ccc1Cl?
**A.** Potency [1]: inactive; Potency [3]: inactive

**Q.** Which results are given for CN(C)C(=S)SSC(=S)N(C)C?
**A.** Potency [1]: 4.73 µM (active); Potency [3]: 25.9 µM (active)

**Q.** For CCN(CC)CCc1c[nH]c2ccccc12, which Potency [1] is on record?
**A.** The Potency was “inactive”.

**Q.** And the activity (max response) [2]?
**A.** Its activity (max response) is -11.9%.

**Q.** What about the Potency [3] of the same compound?
**A.** Its Potency is “inactive”.

**Q.** For Nc1nc(N)nc(NC2CC2)n1, which Potency [1] is on record?
**A.** The Potency was “inactive”.

**Q.** And the activity (max response) [2]?
**A.** Its activity (max response) is -6.71%.

**Q.** And the Potency [3]?
**A.** Its Potency is “inactive”.

**Q.** Which results are given for ClC1=C(Cl)C2(Cl)C(CBr)CC1(Cl)C2(Cl)Cl (stereo not given)?
**A.** Potency [1]: inactive; activity (max response) [2]: -7.86%; Potency [3]: inactive

**Q.** Which results are given for O=[N+]([O-])O[C@H]1CO[C@H]2[C@@H]1OC[C@H]2O[N+](=O)[O-]?
**A.** Potency [1]: inactive; activity (max response) [2]: 12.6%; Potency [3]: inactive

**Q.** For CCCCOC(=O)c1ccccc1C(=O)OCc1ccccc1, which Potency [1] is on record?
**A.** The Potency was 17.2 µM (active).

**Q.** And the Potency [3]?
**A.** The Potency was “inactive”.

**Q.** What does the source list for CC1=C2C[C@H]3[C@@H](CC=C4C[C@@H](O)CC[C@@]43C)[C@@H]2CC[C@]12O[C@@H]1C[C@H](C)CN[C@H]1[C@H]2C?
**A.** Potency [1]: 14.8 µM (active); activity (max response) [2]: -8.25%; Potency [3]: inactive

**Q.** Which Potency [1] does the source give for C[C@]12CC[C@H]3[C@@H](CCC4=CC(=O)CC[C@@]43C)[C@@H]1CC[C@@H]2C(=O)O here?
**A.** Its Potency is “inactive”.

**Q.** And the activity (max response) [2]?
**A.** Its activity (max response) is 11.4%.

**Q.** And the Potency [3]?
**A.** The Potency was “inactive”.

**Q.** Which Potency [4] does the source give for COc1cccc2c1[C@]13CCN(CC4CC4)[C@H](C2)[C@]1(OC)CCC(=O)C3 here?
**A.** Its Potency is “inactive”.

**Q.** And the Potency [5]?
**A.** The Potency was “inactive”.

**Q.** And the Potency [6]?
**A.** Its Potency is “inactive”.

**Q.** And the Potency [7]?
**A.** Its Potency is “inactive”.

**Q.** And the Potency [8]?
**A.** The Potency was “inactive”.

**Q.** Which Potency [4] does the source give for CC[C@@H]1[C@@H](C)O[C@@](O)([C@@H](C)[C@H](O)[C@H](C)[C@H]2OC(=O)C=CC=C[C@@H](C)[C@@H]([C@@H](C)[C@@H](O)[C@H](C)[C@@]3(O)C[C@H](O[C@H]4C[C@H](O)[C@H](O)[C@H](C)O4)[C@H](CC)[C@@H](C)O3)OC(=O)C=CC=C[C@@H]2C)C[C@H]1O[C@H]1C[C@H](O)[C@H](O)[C@H](C)O1 here?
**A.** Its Potency is 2.96 µM (active).

**Q.** And the Potency [5]?
**A.** The Potency was 2.96 µM (active).

**Q.** And the Potency [6]?
**A.** The Potency was 3.32 µM (active).

**Q.** And the Potency [7]?
**A.** Its Potency is 2.35 µM (active).

**Q.** What about the Potency [8] of the same compound?
**A.** Its Potency is 2.64 µM (active).
